High-throughput results (PubChem)
The list is not random: actives were taken first. Their share in the collection is about 1.4%.
Mm-Cpn inhibitor = M. maripaludis TRiC chaperonin inhibition. 330,000 compounds, 0.031% hits. purified Mm-Cpn ATPase, ADP Transcreener TR-FRET. Potency, µM (series often up to 76.9 µM), inactives show top-dose activity, negative = inhibition, usual class: inhibitors; also: potency is read from the fitted curve at half-maximal effect; % is scaled to controls: 0 for no effect and ±100 for the full control effect; nearly all actives have a fitted effect of over 80% in size
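Compound-treated chaperonin, 25 nM final, turns over 10 uM ATP at 37°C for 30 min following a 10 min preincubation; ADP generated competes with ADP-d2 for Eu-cryptate antibody, lowering FRET.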
p53 reactivation = re-activators of mutant p53; Potency, µM (series often up to 92.2 µM), for inactives: top-dose activity change, positive = activation, hits mostly activators; 320,000 compounds, 0.063% hits; H1299 p53-A138V BP100-luciferase reporter, luminescence, 24 h; AID 504706; also: potency is read from the fitted curve at half-maximal effect; % of control where 0% means no effect; nearly all actives have a fitted effect of over 45% in size
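H1299 (p53-null), stable ts p53-A138V + BP100-Luc; 1000 cells/well, Opti-MEM/10% FBS; cpd 4 pt, 1:5; 24 h, 37 deg C, 5% CO2; detection reagent 10 min RT; luminescence.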
KCNH2 WT inh = blocks the wildtype human KCNH2 potassium channel. 340,000 compounds, 0.37% hits. U2OS, BacMam KCNH2, thallium flux FluxOr; stronger effect = lower value. activity change, % at 1.84 µM;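 active = maximum activity change below -70%; inconclusive = maximum activity change between -70% and -50%; inactive = maximum activity change above -50%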; also: % is scaled to controls: 0 for no effect and ±100 for the full control effect
Target sequence (Q12809 whole entry, looked up): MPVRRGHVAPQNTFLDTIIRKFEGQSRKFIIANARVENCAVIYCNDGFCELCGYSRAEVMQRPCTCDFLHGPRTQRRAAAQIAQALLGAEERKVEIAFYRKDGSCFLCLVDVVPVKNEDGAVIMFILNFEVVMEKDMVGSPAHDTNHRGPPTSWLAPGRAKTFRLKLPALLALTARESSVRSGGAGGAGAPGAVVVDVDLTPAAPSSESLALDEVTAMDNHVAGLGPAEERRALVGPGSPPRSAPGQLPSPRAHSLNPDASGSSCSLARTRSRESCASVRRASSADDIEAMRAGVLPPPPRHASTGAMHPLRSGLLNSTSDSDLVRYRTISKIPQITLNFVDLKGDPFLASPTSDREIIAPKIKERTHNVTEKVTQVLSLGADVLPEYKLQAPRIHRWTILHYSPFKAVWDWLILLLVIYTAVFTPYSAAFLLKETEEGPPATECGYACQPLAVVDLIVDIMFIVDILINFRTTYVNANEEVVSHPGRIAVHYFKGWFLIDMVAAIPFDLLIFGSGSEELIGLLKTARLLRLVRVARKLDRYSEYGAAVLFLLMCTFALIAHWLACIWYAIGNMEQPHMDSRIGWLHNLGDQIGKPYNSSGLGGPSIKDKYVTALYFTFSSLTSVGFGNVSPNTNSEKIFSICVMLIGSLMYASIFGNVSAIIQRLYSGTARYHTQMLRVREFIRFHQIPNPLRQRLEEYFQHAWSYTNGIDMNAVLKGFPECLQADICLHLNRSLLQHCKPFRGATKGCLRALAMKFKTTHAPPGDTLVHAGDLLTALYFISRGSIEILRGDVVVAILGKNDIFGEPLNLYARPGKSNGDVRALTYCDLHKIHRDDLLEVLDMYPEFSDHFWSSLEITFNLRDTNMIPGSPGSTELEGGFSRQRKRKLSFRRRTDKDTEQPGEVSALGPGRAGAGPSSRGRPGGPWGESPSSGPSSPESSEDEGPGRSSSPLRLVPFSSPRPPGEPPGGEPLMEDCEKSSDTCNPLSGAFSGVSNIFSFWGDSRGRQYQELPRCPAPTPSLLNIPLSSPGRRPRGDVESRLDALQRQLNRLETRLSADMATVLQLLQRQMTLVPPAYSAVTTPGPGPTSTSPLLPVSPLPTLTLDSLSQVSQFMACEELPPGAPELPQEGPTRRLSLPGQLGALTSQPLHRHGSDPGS
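U2OS cells transduced with wild-type KCNH2 virus are loaded with FluxOr dye for 45 min, and thallium flux is measured in kinetic reads before and after stimulation buffer. Rate constants are normalized to DMSO controls.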
uPA generation = cell surface uPA generation inhibition; cell surface uPA generation assay, qHTS; Potency, µM (titrated, usually from 38.3 µM), for inactives: top-dose activity change, negative = inhibition, actives largely listed as inhibitors; 330,000 compounds, 0.31% hits; active = well fitted inhibition curve with a large enough effect; inconclusive = small, poorly fitted or top-dose-only effect; inactive = no such curve, though single readings can be large or run the other way; tested in mouse RAW 264.7 cells; also: potency is read from the fitted curve at half-maximal effect; % is scaled to controls: 0 for no effect and ±100 for the full control effect; nearly all actives have a fitted effect of over 55% in size
ASM inhibitor = blocks human secretory acid sphingomyelinase; AID 504937; Potency, µM (highest dose often 57.5 µM), without a hit: top-dose activity change, negative = inhibition, actives largely listed as inhibitors; 340,000 compounds, 0.006% hits; P17405; placental ASM, HMU-PC fluorogenic substrate, 60 min; also: potency is read from the fitted curve at half-maximal effect
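Human placenta-derived ASM enzyme was preincubated with compound for 10 minutes at room temperature, then given fluorogenic substrate HMU-PC0 (9 uM final) for 60 minutes at 37 °C; a pH 10 stop preceded fluorescence reading at Ex 386/Em 447 nm.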
KCNH2 3.1 inh = inhibitors of human KCNH2 3.1 potassium channel isoform; U2OS KCNH2 3.1, thallium flux FluxOr; stronger effect = lower value; activity change, % (tested at about 1.8 µM); 340,000 compounds, 0.95% hits; AID 720553;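 active = maximum activity change below -70%; inconclusive = maximum activity change from -70% to -50%; inactive = maximum activity change above -50%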;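 also: thallium influx rate constant from kinetic fluorescence after stimulation buffer; % is scaled to controls: 0 for no effect and ±100 for the full control effect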
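Normalized rate constant (relative to positive and negative DMSO controls) derived from a 2 min kinetic fluorescence read after stimulation; U2OS cells expressing the 3.1 isoform via virus at 1.77 x 10^8 /mL.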
* = called active by the depositor; i = inactive; ? = inconclusive; · = no result given. Unless noted, calls follow the shape of the dose curve; as a rule, active = well fitted curve in the direction sought with a large enough effect; inconclusive = small, poorly fitted or top-dose-only effect, or another doubt; inactive = no such curve, though single readings can be large; an effect the other way counts as inactive or inconclusive.

SMILES	Mm-Cpn inhibitor	p53 reactivation	KCNH2 WT inh	uPA generation	ASM inhibitor	KCNH2 3.1 inh
Cc1nc([N+](=O)[O-])c(Br)n1CC(=O)c1ccc(F)cc1	-1%	-8%	2	-13%	0%	0
Oc1ccc(Cl)cc1C1=NNC(c2ccc(Cl)cc2)C1 (stereo not given)	-5%	28µM*	18	-4%	0%	-10
Fc1cccc(-c2cc3nc4c(c(N5CCOCC5)n3n2)CCCC4)c1	-4%	18%	-8	11%	-2%	-2
O=C(Nc1ccccc1)/C(=C/c1ccc(F)cc1)NC(=O)c1ccco1	-1%	-7%	2	1%	-5%	-114*
CCC(=O)NCCn1ccc2ccccc21	-1%	5%	-140*	-1%	8%	-5
C=CC[C@]12CC=CC(=O)[C@@]1(O)O[C@H](c1ccc(OC)c(OC)c1)[C@H]2C	·	·	-12	7.9µM*	10%	-1
COc1ccc(OC)c(-c2nc(C(=O)NC3CCN(Cc4ccccc4)CC3)cc3c2[nH]c2ccccc23)c1	-7%	·	?	-19%	22%	-97*
O=P1(O)C=C(c2ccccc2)OC(c2ccccc2)=C1	0%	?	-14	-1%	3%	1
Cc1ccn2c(Nc3ccc4c(c3)OCO4)c(-c3ccccn3)nc2c1	-1%	20µM*	-5	2%	10%	-24
COCC1CCN(C(=O)c2oc3c(F)cccc3c2C)C1 (stereo not given)	0%	·	5	-5%	2%	2
CN(N=Cc1ccc([N+](=O)[O-])cc1)c1ccccn1	·	·	3	·	·	-13
Fc1cnc(N/N=C/c2ccc(-c3ccc(Br)cc3)o2)nc1N1CCOCC1	-4%	16%	-2	1%	5%	-31
O=C(CCN1CCN(C/C=C/c2ccccc2)CC1)Nc1ccccc1F	4%	-6%	-49	0%	4%	-102*
N#CC1(NC(=O)COC(=O)c2ccc(Cl)nc2)CCCCC1	-1%	2%	2	-1%	2%	-1
O=S(=O)(NC1CCCCC1N1CCN(c2ccc(F)cc2)CC1)c1ccccc1 (stereo not given)	-1%	5%	27	7%	-5%	-81*
CCN(CC)CCCCN1c2ccccc2Sc2ccccc21	1%	-5%	9	-11%	-4%	-73*
COc1ccc(C#Cc2ccc3c(=O)c4ccccc4n(C)c3c2)cc1	-1%	·	-38	14%	i	10
Cc1cccc2c1NC(=O)C21N2CCCC2C(C(=O)c2ccc3ccccc3c2)C12C(=O)Nc1ccccc12 (stereo not given)	2%	3%	-6	-11%	-10%	-34
COc1ccc(C(=O)Oc2cc(C(=S)N3CCOCC3)ccc2OC)cc1	-5%	-3%	-140*	0%	0%	-161*
Cc1cc(-c2cc(-c3ccccc3)on2)nc(NC2CCCC2)n1	0%	2%	0	-11%	18%	-70*
CSCc1nc2scc(-c3ccccc3)c2c(=O)[nH]1	-3%	-4%	1	-6%	-2%	-92*
COc1ccc(CC(=O)c2ccc(OC3OC(CO)C(O)C(O)C3O)cc2O)cc1 (stereo not given)	0%	?	-95*	6%	2%	17
CCc1cccc2c1NC(=O)C21N2CCCC2C(C(=O)c2ccc3ccccc3c2)C12C(=O)Nc1ccccc12 (stereo not given)	-1%	?	-2	-2%	-7%	-113*
COC(=O)c1cc(O)cc(OC)c1C(=O)c1c(O)cc(C)cc1O	-1%	-7%	-4	-18%	4%	-2
O=C(NCc1ccccc1F)C1CC(=O)N(Cc2ccco2)C1 (stereo not given)	·	·	-7	·	·	7
SMILES	Mm-Cpn inhibitor	p53 reactivation	KCNH2 WT inh	uPA generation	ASM inhibitor	KCNH2 3.1 inh
CCCCOc1ccc(/C=N/Nc2cc(N3CCOCC3)nc(C)n2)cc1	-1%	-4%	4	21%	-19%	-95*
CCN1C(=O)C(NC(C)=O)c2cc(OC)ccc21 (stereo not given)	2%	-7%	-4	5%	4%	-16
CN1CCN(CC(O)(c2ccc(Cl)cc2)c2ccc(Cl)cc2)CC1	-1%	18%	-20	4%	1%	-49
O=C(O)c1sccc1S(=O)(=O)N1CCOCC1	-3%	8%	-4	9%	3%	4
CC(C)(C)/C(O)=C/c1nc2ccccc2oc1=O	-9%	-3%	-5	-17%	2%	32
Cc1ccc(NC(=S)Nc2cccc3cnccc23)c(C)c1	-2%	15%	1	-3%	7%	3
Cc1nc(C)c(-c2csc(Nc3ccc(Cl)cn3)n2)s1	·	·	5	·	·	3
CCC(C)CCN1C(Nc2ccccc2)=NC[C@@H]1Cc1ccccc1 (stereo not given in full)	1%	·	67	?	8%	-49
C[C@H]1CCCCO[C@H](CN(C)Cc2ccccc2)[C@@H](C)CN([C@@H](C)CO)C(=O)c2cc(NC(=O)CCC(F)(F)F)ccc2O1	·	·	-18	·	·	-6
Cc1ccc(/C(O)=C2\C(=O)C(=O)N(CC(C)O)C2c2ccc(N(C)C)cc2)cc1 (stereo not given)	-2%	0%	-123*	-3%	0%	-5
O=C(CCNC(=O)C1CCN(S(=O)(=O)c2ccccc2)CC1)Nc1cccc(C(F)(F)F)c1	1%	-4%	-5	-11%	0%	-13
CCOC(=O)C1(Cc2ccccc2C)CCCN(C(=O)COC)C1 (stereo not given)	1%	1%	7	-14%	6%	-107*
O=c1cc(CN2CCN(Cc3ccccc3)CC2)c2ccc(O)cc2o1	-5%	-4%	?	2%	i	-85*
COc1cc(OC)c2cc(C(=O)N/N=C/c3cccc(OC)c3O)[nH]c2c1	0%	?	-4	-14%	-14%	10
COc1ccccc1CCNC(=O)C1CC(=O)N(c2ccccc2F)C1 (stereo not given)	·	·	-12	·	·	-8
CCOc1ccc(C(=O)Nc2c(C(=O)N3CCC(N4CCCCC4)CC3)oc3ccccc23)cc1	0%	17%	23	-13%	5%	-28
CCCn1cnc2cc(NCc3cccc(OC)c3)ccc21	-1%	5%	23	-6%	7%	-74*
Cc1cccn2cc(COc3ccc(-c4ccccc4)cc3)nc12	1%	15%	4	-11%	-8%	-101*
